Measured values as given in PubChem BioAssay AID720706 (Broad Institute, 2013).
In all, about 350,000 compounds went through this assay and about 5,500 (1.6%) were called active.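 How the source made its calls: active means significant combined selectivity score with lowered wild-type GFP, culture density cut under 30%, mutant RFP and density less affected; inactive means any of these conditions unmet.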 The full list was thinned out, with actives kept by preference.

assay: reduced GFP signal of wild-type E. coli, primary screen, bacterial rRNA inhibitor project, GFP/RFP fluorescence, OD600, single point (AID 720706); settings: E. coli WT GFP vs humanized-ribosome RFP mutants, 24 h; GFP signal change (wild-type ribosome): stronger effect = lower value, DMSO median 0, no signal -100; OD600 change: measured here: OD600 growth, DMSO median 0, no signal -100; RFP signal change: measured here: RFP humanized mutant strains, DMSO median 0, no signal -100, concentration not given here

Q: Which GFP signal change (wild-type ribosome) does the source give for `CCn1ccnc1CN(C)C(=O)c1cc(COc2ccc(Cl)cc2OC)on1` here?
A: 2.1% (inactive)

Q: What about the OD600 change of the same molecule?
A: 0.213%

Q: And the RFP signal change?
A: -1.68%

Q: What does the source list for `CCC(=O)N(C)C[C@@H]1Oc2ncc(-c3ccccc3OC)cc2C(=O)N([C@@H](C)CO)C[C@@H]1C`?
A: GFP signal change (wild-type ribosome): -1.63% (inactive); OD600 change: 0.66%; RFP signal change: 1.16%

Q: For `O=C(NNS(=O)(=O)c1ccccc1)c1cnn(-c2ccc(Cl)cc2)c1C(F)(F)F`, which GFP signal change (wild-type ribosome) is on record?
A: -40.1% (active)

Q: And the OD600 change?
A: 20.1%

Q: What about the RFP signal change of the same molecule?
A: 3.85%

Q: Which GFP signal change (wild-type ribosome) does the source give for `CC(NC(=O)Nc1cccc([N+](=O)[O-])c1)c1ccc2c(c1)OCO2` (stereo not drawn) here?
A: -34.5% (active)

Q: What about the OD600 change of the same molecule?
A: -26.4%

Q: What about the RFP signal change of the same molecule?
A: -5.09%

Q: With `CC(=O)Nc1ccc(NC(=O)CSc2nnnn2-c2ccccc2F)cc1` as the molecule, how does the GFP signal change (wild-type ribosome) read?
A: 4.89% (inactive)

Q: And the OD600 change?
A: 2.23%

Q: And the RFP signal change?
A: -0.743%

Q: Which GFP signal change (wild-type ribosome) does the source give for `CC(C)[C@@H]1COCc2cnnn2CCC[C@H](C)C(=O)N1` here?
A: 1.6% (inactive)

Q: And the OD600 change?
A: 7.64%

Q: And the RFP signal change?
A: 1.53%

Q: For `S=C(NCCc1ccccc1)NCC1CCCO1` (stereo not drawn), which GFP signal change (wild-type ribosome) is on record?
A: 8.89% (inactive)

Q: And the OD600 change?
A: 4.83%

Q: And the RFP signal change?
A: -3.48%

Q: Which results are given for `CCNc1ccc(C(=O)OCC(=O)N2c3ccccc3NC(=O)C2(C)C)cc1[N+](=O)[O-]`?
A: GFP signal change (wild-type ribosome): -25.9% (active); OD600 change: -16.2%; RFP signal change: -4.1%

Q: Which GFP signal change (wild-type ribosome) does the source give for `CNS(=O)(=O)c1cccc(C(=O)OCC(=O)N2c3ccccc3NC(=O)C2(C)C)c1` here?
A: -0.594% (inactive)

Q: And the OD600 change?
A: 2.51%

Q: What about the RFP signal change of the same molecule?
A: -1.67%

Q: What does the source list for `COc1cccc(CN(C)C[C@H]2OCc3ccccc3-c3c(n(C)c4ccccc34)C(=O)N([C@@H](C)CO)C[C@@H]2C)c1`?
A: GFP signal change (wild-type ribosome): -21.2% (inactive); OD600 change: -41.4%; RFP signal change: 18.9%

Q: For `C[C@@H]1CN([C@@H](C)CO)C(=O)Cc2cc(NS(=O)(=O)c3ccc(Cl)cc3)ccc2O[C@H]1CN(C)C(=O)Nc1cccc2ccccc12`, which GFP signal change (wild-type ribosome) is on record?
A: -0.7% (inactive)

Q: What about the OD600 change of the same molecule?
A: -5.33%

Q: What about the RFP signal change of the same molecule?
A: 1.87%

Q: What does the source list for `CN(C)C(=O)C[C@H]1C[C@@H]2c3cc(NC(=O)CC4CC4)ccc3O[C@@H]2[C@@H](CO)O1`?
A: GFP signal change (wild-type ribosome): 1.34% (inactive); OD600 change: 0.566%; RFP signal change: 1.23%

Q: Which GFP signal change (wild-type ribosome) does the source give for `N#C[C@H]1[C@@H](c2ccc(C#CC3CCCC3)cc2)[C@H](CO)N1C(=O)Nc1ccc(F)cc1` here?
A: -20.3% (inactive)

Q: And the OD600 change?
A: -36.1%

Q: And the RFP signal change?
A: 20.2%

Q: With `COc1ccc(C2/C(=C(/O)c3ccccc3)C(=O)C(=O)N2C)c(OC)c1` (stereo not drawn) as the molecule, how does the GFP signal change (wild-type ribosome) read?
A: -2.38% (inactive)

Q: And the OD600 change?
A: 2.38%

Q: What about the RFP signal change of the same molecule?
A: -3.31%

Q: Which results are given for `Cc1ccc(-c2csc(NC(=O)C3=COCCO3)n2)cc1C`?
A: GFP signal change (wild-type ribosome): -32% (inactive); OD600 change: -55.4%; RFP signal change: 17.9%

Q: For `C=CCOC(=O)C1=C(C)NC(C)=C(C(=O)OCC=C)C1c1cccs1`, which GFP signal change (wild-type ribosome) is on record?
A: -17.1% (active)

Q: What about the OD600 change of the same molecule?
A: -4.32%

Q: What about the RFP signal change of the same molecule?
A: 3.89%

Q: Which GFP signal change (wild-type ribosome) does the source give for `COc1ccc(NC(=O)c2cc3nc(-c4ccccc4)cc(C)n3n2)cc1OC` here?
A: -22% (inactive)

Q: And the OD600 change?
A: -22.4%

Q: And the RFP signal change?
A: -6.99%

Q: With `CO[C@@H](CN(C)S(=O)(=O)c1ccc(F)cc1)[C@H](C)CN(C(=O)Nc1ccccc1F)[C@@H](C)CO` as the molecule, how does the GFP signal change (wild-type ribosome) read?
A: -3.35% (inactive)

Q: And the OD600 change?
A: 0.819%

Q: What about the RFP signal change of the same molecule?
A: -3.65%

Q: Which GFP signal change (wild-type ribosome) does the source give for `O=C(N/N=C/c1cccc(O)c1)c1cc2c(ccc3ccccc32)o1` here?
A: -16.9% (inactive)

Q: And the OD600 change?
A: -25.4%

Q: What about the RFP signal change of the same molecule?
A: 6.33%

Q: With `COc1ccc2c3c(n(C)c2c1)[C@H](CO)NCC31CN(S(=O)(=O)c2cccc(C)c2)C1` as the molecule, how does the GFP signal change (wild-type ribosome) read?
A: -0.56% (inactive)

Q: And the OD600 change?
A: -33%

Q: And the RFP signal change?
A: 8.22%

Q: Which GFP signal change (wild-type ribosome) does the source give for `CO[C@@H]1CN(C)C(=O)c2cc(NC(=O)C3CC3)ccc2OC[C@@H](C)N(C(=O)NC(C)C)C[C@@H]1C` here?
A: 2.5% (inactive)

Q: What about the OD600 change of the same molecule?
A: 1.51%

Q: And the RFP signal change?
A: -0.768%

Q: Which results are given for `CCNC(=O)[C@H]1[C@H](CO)[C@H]2Cn3c(cccc3=O)[C@@H]1N2Cc1cc(F)ccc1F`?
A: GFP signal change (wild-type ribosome): 0.156% (inactive); OD600 change: 3.74%; RFP signal change: 1%

Q: Which GFP signal change (wild-type ribosome) does the source give for `O=C(NC1CCN(C(=S)Nc2ccc(Cl)cc2)CC1)C1CCCCC1` here?
A: 6.47% (inactive)

Q: And the OD600 change?
A: 11.2%

Q: What about the RFP signal change of the same molecule?
A: 0.251%

Q: What does the source list for `COc1ccc2c3c([nH]c2c1)[C@H](CO)N(CC1CC1)CC31CN(C(=O)Nc2cccc(F)c2)C1`?
A: GFP signal change (wild-type ribosome): -4% (inactive); OD600 change: -2.33%; RFP signal change: 0.442%

Q: What does the source list for `C[C@H](CO)N1C[C@H](C)[C@H](CN(C)C(=O)Nc2ccc(C(F)(F)F)cc2)Oc2ccc(NS(=O)(=O)c3ccccc3)cc2CC1=O`?
A: GFP signal change (wild-type ribosome): 2.52% (inactive); OD600 change: -0.79%; RFP signal change: 1.4%

Q: Which GFP signal change (wild-type ribosome) does the source give for `COc1ccc2c3c(n(C)c2c1)[C@@H](CO)N(C)CC31CN(S(=O)(=O)c2cccs2)C1` here?
A: 0.733% (inactive)

Q: And the OD600 change?
A: -9.82%

Q: And the RFP signal change?
A: -0.435%

Q: With `COc1ccc(C(=O)C2CCCN(C(=O)c3ccc(OC)o3)C2)c(C)c1` (stereo not drawn) as the molecule, how does the GFP signal change (wild-type ribosome) read?
A: -3.94% (inactive)

Q: And the OD600 change?
A: -8.41%

Q: What about the RFP signal change of the same molecule?
A: -1.22%

Q: Which GFP signal change (wild-type ribosome) does the source give for `CC[C@H]1OC(=O)[C@H](C)[C@@H](O[C@H]2C[C@@](C)(OC)[C@@H](O)[C@H](C)O2)[C@H](C)[C@@H](O[C@@H]2O[C@H](C)C[C@H](N(C)C)[C@H]2O)[C@](C)(O)C[C@@H](C)[C@@H]2N[C@@H](COCCOC)O[C@H]([C@H]2C)[C@]1(C)O` here?
A: -22.6% (active)

Q: What about the OD600 change of the same molecule?
A: -9.78%

Q: And the RFP signal change?
A: 5.64%

Q: Which results are given for `O=C(c1ccc(F)cc1)N1CC(=O)N2[C@H](CO)[C@H](c3ccc(-c4ccccc4F)cc3)[C@@H]2C1`?
A: GFP signal change (wild-type ribosome): 0.409% (inactive); OD600 change: -9.64%; RFP signal change: 3.17%

Q: With `COc1ccc2c3c([nH]c2c1)[C@H](CO)N(C(=O)CN1CCOCC1)CC31CN(C(C)=O)C1` as the molecule, how does the GFP signal change (wild-type ribosome) read?
A: 3.07% (inactive)

Q: What about the OD600 change of the same molecule?
A: 2.55%

Q: What about the RFP signal change of the same molecule?
A: 0.589%

Q: What does the source list for `COc1ccc(Br)cc1/C=N/Nc1ccc(S(=O)(=O)Nc2ccccc2C(=O)O)cc1[N+](=O)[O-]`?
A: GFP signal change (wild-type ribosome): -24.6% (active); OD600 change: 15.1%; RFP signal change: -1.87%

Q: For `COCCNC(=O)C[C@@H]1C[C@@H]2c3cc(NS(=O)(=O)c4ccccc4)ccc3O[C@@H]2[C@H](CO)O1`, which GFP signal change (wild-type ribosome) is on record?
A: 1.27% (inactive)

Q: What about the OD600 change of the same molecule?
A: 4%

Q: And the RFP signal change?
A: -0.545%

Q: Which GFP signal change (wild-type ribosome) does the source give for `CSCC[C@H](NC(=O)N1CCn2c1nc1ccccc12)C(=O)NC1CCCCC1` here?
A: -28.5% (active)

Q: And the OD600 change?
A: -22.6%

Q: What about the RFP signal change of the same molecule?
A: -0.555%

Q: With `C[C@H]1CN([C@@H](C)CO)C(=O)Cc2cc(NC(=O)C3CC3)ccc2O[C@H]1CN(C)S(=O)(=O)c1ccc(Cl)cc1` as the molecule, how does the GFP signal change (wild-type ribosome) read?
A: -2.58% (inactive)

Q: What about the OD600 change of the same molecule?
A: -5.07%

Q: What about the RFP signal change of the same molecule?
A: 2.87%

Q: Which results are given for `COCC(=O)N1CCCCN2[C@H](C1)[C@@H](c1ccc(-c3ccccc3)cc1)[C@@H]2CO`?
A: GFP signal change (wild-type ribosome): 2.96% (inactive); OD600 change: -5.68%; RFP signal change: 0.005%

Q: Which results are given for `COc1ccccc1CCNC(=O)CSc1nnc2ccc(-c3cccnc3)nn12`?
A: GFP signal change (wild-type ribosome): -2.66% (inactive); OD600 change: 7.92%; RFP signal change: 10.5%
